From PubChem BioAssay (Tox21)
Records with an inconclusive call do not appear. A call without a number means that no potency is given here. Activity calls are given as the source filed them. Unless noted, the call rests on the fitted dose curve; in most records, active means well fitted curve in the direction sought with a large enough effect in the repeat runs; inconclusive means weak or mixed curves; inactive means no such curve, though single readings can be large; an effect the other way counts as inactive or inconclusive.

Columns and labels:
[1] = qHTS assay to identify small molecule agonists of the androgen receptor (AR) signaling pathway in the presence of an antagonist - cell viability counter screen (AID 1259379);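 further: MDA-kb2 human breast cancer cells carrying an MMTV luciferase reporter; series mostly up to about 92 µM; nearly all actives have a fitted effect of over 25% in size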
Outline: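 MDA-kb2 human breast carcinoma cells (stable MMTV-luciferase, AR/GR responsive) were seeded 3,000 cells/well, pre-incubated 5 hr at 37C without CO2, then given 3.0uM nilutamide and compounds at 15 concentrations for 16 hr. Viability was read by CellTiter-Fluor fluorescence.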

[2] = qHTS assay to identify small molecule agonists of the estrogen receptor beta (ER-beta) signaling pathway - cell viability counter screen (AID 1259380); further: nearly all actives have a fitted effect of over 30% in size; further: potency means the concentration at half of the fitted maximal effect
Outline: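 ER-beta-UAS-bla HEK293T cells in medium with 2% charcoal-stripped FBS were preincubated 6 hr at 37C, dosed with compound in DMSO for 16 hr, then after the bla read, CellTiter-Glo was added for 30 min at room temperature; luminescence recorded.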

[3] = qHTS assay to identify small molecule antagonists of the estrogen receptor beta (ER-beta) signaling pathway - cell viability counter screen (AID 1259382);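 further: HEK293T cells carrying ER-beta-UAS-bla reporter stimulated with estradiol; series mostly up to about 92 µM; nearly all actives have a fitted effect of over 55% in size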
Outline: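 ER-beta-UAS-bla HEK293T cells (2,000/well, 2% charcoal-stripped FBS) were pre-incubated 6 hr at 37C, then given compound plus 1nM final 17-beta-estradiol for 16 hr. Viability was read in the same wells by CellTiter-Glo luminescence after 30 min at room temperature.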

[4] = biological target: Estrogen receptor (Homo sapiens) (UniProt P03372); test: qHTS assay to identify small molecule agonists of the estrogen receptor alpha (ER-alpha) signaling pathway in the presence of an antagonist (AID 1259383; calls by dose curve; further: top concentration of the series differs between compounds; nearly all actives have a fitted effect of over 15% in size)
Sequence of Estrogen receptor (Homo sapiens) (P03372 whole entry, looked up): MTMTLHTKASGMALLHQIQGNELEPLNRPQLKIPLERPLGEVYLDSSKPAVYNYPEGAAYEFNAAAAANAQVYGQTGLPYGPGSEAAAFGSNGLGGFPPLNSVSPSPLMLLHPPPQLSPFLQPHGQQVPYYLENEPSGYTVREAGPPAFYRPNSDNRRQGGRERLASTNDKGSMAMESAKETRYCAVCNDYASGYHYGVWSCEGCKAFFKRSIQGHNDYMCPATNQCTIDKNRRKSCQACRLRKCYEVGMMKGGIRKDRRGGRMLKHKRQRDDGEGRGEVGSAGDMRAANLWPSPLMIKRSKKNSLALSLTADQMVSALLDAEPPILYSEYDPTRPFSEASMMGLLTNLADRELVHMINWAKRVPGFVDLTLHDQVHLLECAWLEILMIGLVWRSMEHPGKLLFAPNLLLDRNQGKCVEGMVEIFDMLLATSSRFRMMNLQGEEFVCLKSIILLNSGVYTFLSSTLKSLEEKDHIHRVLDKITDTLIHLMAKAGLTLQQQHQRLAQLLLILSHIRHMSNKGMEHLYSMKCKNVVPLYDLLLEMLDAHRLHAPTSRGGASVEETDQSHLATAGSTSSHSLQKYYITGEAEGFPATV
Outline: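 VM7Luc4E2 cells (endogenous full-length ER-alpha, 4×ERE-luciferase) were precultured 5 days in phenol red-free medium with 10% charcoal-stripped FBS, given 10.0nM ICI-182,780 (final), then treated with compounds at 15 concentrations for 22hr at 37C; luminescence read with ONE-Glo.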

[5] = qHTS assay to identify small molecule agonists or antagonists of the thyroid stimulating hormone receptor (TSHR) signaling pathway - wild type cell line counter screen (AID 1259384; calls by dose curve)
Outline: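 Counter screen in untransfected Hek293: compounds (15-point titration, triplicate) plus phosphodiesterase inhibitor Ro20-1724 added after 18 h plating; 30 min RT. Intracellular cAMP via competitive d2/cryptate immunoassay, 1 h incubation.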

[6] = biological target: Thyrotropin receptor (Homo sapiens) (UniProt P16473); test: qHTS assay to identify small molecule antagonists of the thyroid stimulating hormone receptor (TSHR) signaling pathway (AID 1259385; calls by dose curve; further: nearly all actives have a fitted effect of over 20% in size; further: potency means the concentration at half of the fitted maximal effect)
Sequence of Thyrotropin receptor (Homo sapiens) (P16473 whole entry, looked up): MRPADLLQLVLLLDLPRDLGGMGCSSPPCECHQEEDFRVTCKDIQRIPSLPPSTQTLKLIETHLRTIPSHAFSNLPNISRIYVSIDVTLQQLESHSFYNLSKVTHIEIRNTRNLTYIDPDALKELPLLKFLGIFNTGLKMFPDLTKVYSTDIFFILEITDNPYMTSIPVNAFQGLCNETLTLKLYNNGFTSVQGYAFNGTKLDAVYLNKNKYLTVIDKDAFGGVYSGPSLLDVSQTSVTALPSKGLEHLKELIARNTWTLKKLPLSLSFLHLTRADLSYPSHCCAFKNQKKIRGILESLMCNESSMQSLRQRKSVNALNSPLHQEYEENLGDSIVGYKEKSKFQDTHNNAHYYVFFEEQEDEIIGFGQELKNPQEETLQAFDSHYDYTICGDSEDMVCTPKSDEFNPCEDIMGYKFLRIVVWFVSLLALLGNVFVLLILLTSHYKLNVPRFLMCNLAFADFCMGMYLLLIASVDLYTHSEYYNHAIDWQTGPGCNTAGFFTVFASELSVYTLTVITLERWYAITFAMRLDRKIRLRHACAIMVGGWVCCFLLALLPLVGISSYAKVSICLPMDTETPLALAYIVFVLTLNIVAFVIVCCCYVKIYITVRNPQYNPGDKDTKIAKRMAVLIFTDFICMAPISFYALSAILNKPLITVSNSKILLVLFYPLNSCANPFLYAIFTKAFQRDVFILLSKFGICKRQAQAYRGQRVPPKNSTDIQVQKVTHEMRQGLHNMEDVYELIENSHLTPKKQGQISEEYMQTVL
Outline: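 Antagonist mode: compound-treated TSHR-expressing HEK293 cells were stimulated with 1.5 ng/mL TSH (final) in presence of Ro20-1724 for 30 min at RT. HTRF cAMP detection after 1 h; each compound tested at 15 concentrations, triplicate.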

[7] = biological target: Progesterone receptor (Homo sapiens) (UniProt P06401); test: qHTS assay to identify small molecule agonists of the progesterone receptor (PR) signaling pathway (AID 1346784; calls by dose curve; further: nearly all actives have a fitted effect of over 30% in size)
Sequence of Progesterone receptor (Homo sapiens) (P06401 whole entry, looked up): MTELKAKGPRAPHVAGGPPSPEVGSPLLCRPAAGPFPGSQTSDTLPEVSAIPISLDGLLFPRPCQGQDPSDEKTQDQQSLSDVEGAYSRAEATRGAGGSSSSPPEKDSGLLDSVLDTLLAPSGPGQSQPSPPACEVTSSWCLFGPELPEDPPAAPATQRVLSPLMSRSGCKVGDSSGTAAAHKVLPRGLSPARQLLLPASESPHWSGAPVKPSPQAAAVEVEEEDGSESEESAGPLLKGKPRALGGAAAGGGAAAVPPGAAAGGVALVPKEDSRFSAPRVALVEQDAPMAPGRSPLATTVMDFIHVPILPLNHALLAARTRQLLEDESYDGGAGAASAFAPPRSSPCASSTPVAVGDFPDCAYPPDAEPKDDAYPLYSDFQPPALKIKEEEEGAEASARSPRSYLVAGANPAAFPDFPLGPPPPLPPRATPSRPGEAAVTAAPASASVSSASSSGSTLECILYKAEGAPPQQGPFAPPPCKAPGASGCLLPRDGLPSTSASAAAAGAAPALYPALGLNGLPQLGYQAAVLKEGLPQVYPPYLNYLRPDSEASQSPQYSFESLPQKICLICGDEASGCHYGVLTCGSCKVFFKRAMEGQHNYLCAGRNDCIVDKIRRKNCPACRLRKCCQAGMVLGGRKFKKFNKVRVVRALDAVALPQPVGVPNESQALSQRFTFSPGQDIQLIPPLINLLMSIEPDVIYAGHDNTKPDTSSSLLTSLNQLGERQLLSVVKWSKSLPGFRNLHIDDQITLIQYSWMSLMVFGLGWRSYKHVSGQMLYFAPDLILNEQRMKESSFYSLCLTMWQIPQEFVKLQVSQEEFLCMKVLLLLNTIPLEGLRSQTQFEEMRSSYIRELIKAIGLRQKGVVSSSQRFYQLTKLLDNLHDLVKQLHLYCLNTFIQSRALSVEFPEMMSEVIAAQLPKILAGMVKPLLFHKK
Outline: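 PR-UAS-bla HEK 293T cells (beta-lactamase reporter under UAS) in 2% charcoal-stripped FBS, dosed with 23 nL compound after 6 hr, incubated 16hr at 37C. LiveBLAzer B/G FRET substrate added, fluorescence read after 2 hours.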

[8] = biological target: Progesterone receptor (Homo sapiens) (UniProt P06401); test: qHTS assay to identify small molecule antagonists of the progesterone receptor (PR) signaling pathway (AID 1346795; active means well fitted inhibition curve with a large enough effect in the signal ratio in the repeat runs, not every such curve was filed as active; the % refers to the signal ratio; further: potency means the concentration at half of the fitted maximal effect)
Outline: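 PR-UAS-bla HEK293T cells with beta-lactamase reporter under UAS control, in 2% charcoal-stripped FBS, treated with compounds plus 1 nM promegestone (R5020, final) for 16 hr at 37C. Read-out: FRET beta-lactamase substrate fluorescence after 2 hr at room temperature.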

[9] = qHTS assay to identify small molecule antagonists of the progesterone receptor (PR) signaling pathway - cell viability counter screen (AID 1346798); further: series mostly up to about 92 µM; nearly all actives have a fitted effect of over 50% in size
Outline: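 PR-UAS-bla HEK293T cells, 3,000/well in 2% charcoal-stripped FBS medium, dosed with compounds plus R5020 agonist and incubated 16 h at 37C. Viability then measured in the same wells by CellTiter-Glo luminescence after 30 min at RT.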

[10] = qHTS assay to identify small molecule agonists of the progesterone receptor (PR) signaling pathway - cell viability counter screen (AID 1346799; calls by dose curve; further: nearly all actives have a fitted effect of over 45% in size)
Outline: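 Counter screen in the PR-UAS-bla HEK293T wells (2% charcoal-stripped FBS, 16 h compound exposure at 37 C) after the bla read. CellTiter-Glo added, 30 min at room temperature, luminescence read as cell viability.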

[11] = qHTS assay to identify small molecule antagonists of the TGF-beta/Smad signaling pathway - cell viability counter screen (AID 1346824); further: nearly all actives have a fitted effect of over 50% in size
Outline: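 Cytotoxicity counter-screen run in the same wells as the beta-lactamase Smad reporter read: CellTiter-Glo luminescence after 30 min at room temperature. HEK 293T SBE-bla cells had 5 hr compound exposure at 37 C with TGF-beta1 (0.25 ng/mL stock).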

[12] = qHTS assay to identify small molecule agonists of the TGF-beta/Smad signaling pathway - cell viability counter screen (AID 1346829); further: top concentration of the series differs between compounds; nearly all actives have a fitted effect of over 45% in size
Outline: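 In parallel with the Smad reporter read, viability of HEK 293T cells stably carrying SBE-bla is quantified by ATP luminescence following 5 hr compound treatment.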

[13] = qHTS assay to identify small molecule agonists of the TGF-beta/Smad signaling pathway (AID 1346859; active means well fitted activation curve with a large enough effect in the signal ratio in the repeat runs, not every such curve was filed as active; the % refers to the signal ratio; further: series mostly up to about 77 µM)
Outline: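 SBE-bla HEK293T cells plated overnight, then compound exposure for 5 h at 37 C. Beta-lactamase reporter read with LiveBLAzer B/G FRET substrate after 2 h at room temperature, fluorescence at 405 nm excitation, 460/530 nm emission.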

[14] = biological target: Thyrotropin-releasing hormone receptor (Homo sapiens) (UniProt P34981); test: qHTS assay to identify small molecule antagonists of the thyrotropin-releasing hormone receptor (TRHR) signaling pathway (AID 1346877; active means well fitted inhibition curve with a large enough effect in the repeat runs, not every such curve was filed as active; further: series mostly up to about 51 µM)
Sequence of Thyrotropin-releasing hormone receptor (Homo sapiens) (P34981 whole entry, looked up): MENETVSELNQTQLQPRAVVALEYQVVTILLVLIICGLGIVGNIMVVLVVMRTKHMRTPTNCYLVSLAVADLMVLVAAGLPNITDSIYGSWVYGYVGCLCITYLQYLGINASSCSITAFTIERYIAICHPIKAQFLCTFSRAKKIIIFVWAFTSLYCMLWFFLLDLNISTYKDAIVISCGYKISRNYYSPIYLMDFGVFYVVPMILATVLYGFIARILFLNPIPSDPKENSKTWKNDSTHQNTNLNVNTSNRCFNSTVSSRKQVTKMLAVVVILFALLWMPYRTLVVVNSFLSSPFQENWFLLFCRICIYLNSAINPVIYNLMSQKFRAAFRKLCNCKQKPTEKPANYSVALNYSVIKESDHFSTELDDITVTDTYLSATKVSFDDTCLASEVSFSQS
Outline: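 TRHR-expressing HEK293 cells were seeded, cultured 18 h at 37 °C, then loaded with calcium dye for 2 h. Compounds were pre-incubated 5 min at room temperature before 1 nM TRH (final) was added, and kinetic fluorescence was recorded for 3 min.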

[15] = qHTS assay to identify small molecule antagonists of the sonic hedgehog signaling (Shh) pathway (AID 1259369; calls by dose curve; further: nearly all actives have a fitted effect of over 45% in size; further: potency means the concentration at half of the fitted maximal effect)
Outline: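 NIH/3T3-derived 3T3Gli1-Luc cells with stably integrated Gli1-Luc reporter were preincubated 4hr at 37 C, then given compounds in DMSO plus Shh conditioned medium and incubated 24hr. Firefly luciferase luminescence read after 30min reagent at room temperature.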

[16] = biological target: Estrogen receptor beta (Homo sapiens) (UniProt Q92731); test: qHTS assay to identify small molecule agonists of the estrogen receptor beta (ER-beta) signaling pathway (AID 1259377; active means well fitted activation curve with a large enough effect in the signal ratio in the repeat runs, not every such curve was filed as active; the % refers to the signal ratio)
Sequence of Estrogen receptor beta (Homo sapiens) (Q92731 whole entry, looked up): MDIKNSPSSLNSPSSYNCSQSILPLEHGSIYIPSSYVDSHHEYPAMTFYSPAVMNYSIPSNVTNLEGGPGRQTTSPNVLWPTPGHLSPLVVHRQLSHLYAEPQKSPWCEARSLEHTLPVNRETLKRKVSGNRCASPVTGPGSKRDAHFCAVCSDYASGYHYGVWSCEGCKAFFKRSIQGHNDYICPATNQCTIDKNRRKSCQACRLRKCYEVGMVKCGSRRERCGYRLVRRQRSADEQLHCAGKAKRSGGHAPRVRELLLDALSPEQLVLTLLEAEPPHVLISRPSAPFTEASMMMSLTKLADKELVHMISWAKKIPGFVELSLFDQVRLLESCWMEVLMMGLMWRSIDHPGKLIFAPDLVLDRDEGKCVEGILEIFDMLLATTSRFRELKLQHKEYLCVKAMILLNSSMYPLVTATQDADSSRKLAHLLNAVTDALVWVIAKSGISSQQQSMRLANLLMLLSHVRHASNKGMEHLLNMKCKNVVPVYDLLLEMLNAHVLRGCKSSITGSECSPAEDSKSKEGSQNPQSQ
Outline: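 ER-beta-UAS-bla HEK293T cells in medium with 2% charcoal-stripped FBS were exposed to compounds for 16 h at 37C. Beta-lactamase reporter activity was read as fluorescence after 2 h with LiveBLAzer B/G FRET substrate at room temperature.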

[17] = biological target: Estrogen receptor beta (Homo sapiens) (UniProt Q92731); test: qHTS assay to identify small molecule antagonists of the estrogen receptor beta (ER-beta) signaling pathway (AID 1259378; active means well fitted inhibition curve with a large enough effect in the signal ratio in the repeat runs, not every such curve was filed as active; the % refers to the signal ratio; further: potency means the concentration at half of the fitted maximal effect)
Outline: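 Antagonist mode: compounds added to beta-lactamase reporter HEK293T ER-beta-UAS cells stimulated with E2 (1nM final), 16 hr at 37C. LiveBLAzer B/G FRET substrate, 2 hours room temperature, fluorescence read-out.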

[18] = qHTS assay to identify small molecule agonists of the estrogen receptor alpha (ER-alpha) signaling pathway in the presence of an antagonist - cell viability counter screen (AID 1259386);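 further: series mostly up to about 92 µM; cells exposed to compounds for 22 h at 37 °C before the viability read; nearly all actives have a fitted effect of over 30% in size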
Outline: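 VM7Luc4E2 cells (endogenous full-length ER-alpha, 4×ERE-luciferase) were held 5 days in phenol red-free medium with 10% charcoal-stripped FBS, plated, then given 10.0nM ICI-182,780 and compounds at 15 concentrations for 22hr at 37C; viability read by CellTiter-Fluor fluorescence.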

Structure (SMILES) | Potency [1] | Potency [2] | Potency [3] | Potency [4] | outcome [5] | Potency [6] | Potency [7] | Potency [8] | Potency [9] | Potency [10] | outcome [11] | outcome [12] | outcome [13] | outcome [14] | Potency [15] | Potency [16] | Potency [17] | Potency [18]
COc1cc2[nH]c(=O)[nH]c(=O)c2cc1OC | inactive | inactive | inactive | inactive | inactive | inactive | inactive | inactive | inactive | inactive | inactive | inactive | inactive | inactive | – | – | – | –
Cc1ccc(/C=N/n2c(-c3ccccc3)csc2=S)cc1 | inactive | – | inactive | – | inactive | inactive | inactive | – | – | – | – | – | inactive | inactive | inactive | inactive | 7.5 µM (active) | inactive
C=CC(=O)NCOCC(C)C | inactive | inactive | inactive | – | inactive | inactive | – | inactive | inactive | inactive | inactive | inactive | inactive | inactive | inactive | inactive | – | inactive
CN1Cc2cc(C(=O)N3CCC(C4CCNCC4)CC3)ccc2N[C@@H](CC(=O)O)C1=O | inactive | inactive | inactive | inactive | inactive | inactive | inactive | inactive | inactive | inactive | inactive | inactive | inactive | inactive | inactive | inactive | – | inactive
CC(C)(C)C(=O)C(Oc1ccc(Cl)cc1)n1ccnc1 (centres undefined) | inactive | 1.19 µM (active) | inactive | – | inactive | inactive | inactive | 23.7 µM (active) | inactive | – | inactive | inactive | inactive | inactive | – | inactive | – | –
O=C(C(=O)c1ccccc1)c1ccccc1 | inactive | inactive | inactive | – | – | – | – | inactive | inactive | inactive | inactive | inactive | inactive | – | inactive | – | – | inactive
C=CCNc1nc(NCC=C)nc(N2CCN(C(c3ccc(F)cc3)c3ccc(F)cc3)CC2)n1 | – | – | inactive | – | inactive | 9.44 µM (active) | inactive | 2.98 µM (active) | – | – | inactive | inactive | inactive | inactive | inactive | – | – | –
NC(=O)Nc1ccc(Cl)c(Cl)c1 | inactive | inactive | inactive | – | inactive | inactive | inactive | – | inactive | inactive | inactive | inactive | inactive | inactive | – | – | – | inactive
CCn1nc(C)c2c1C(=O)NCC(c1ccc(O)cc1)=N2 | inactive | inactive | inactive | – | inactive | – | inactive | inactive | inactive | – | inactive | inactive | inactive | – | 0.0122 µM (active) | – | inactive | inactive
CO/N=C1\CN(c2nc3c(cc2F)c(=O)c(C(=O)O)cn3C2CC2)CC1CN (centres undefined) | inactive | – | inactive | inactive | inactive | inactive | – | – | inactive | inactive | inactive | inactive | inactive | – | inactive | inactive | – | –
Cc1ccccc1N1C(=O)c2cc(S(N)(=O)=O)c(Cl)cc2NC1C (centres undefined) | inactive | inactive | inactive | – | inactive | inactive | inactive | inactive | inactive | inactive | inactive | inactive | inactive | – | inactive | inactive | – | inactive
CO[C@H]1O[C@H](CO)[C@@H](O)[C@H](O)[C@H]1O | inactive | inactive | inactive | – | inactive | inactive | inactive | inactive | inactive | inactive | inactive | inactive | inactive | – | inactive | inactive | – | inactive
